CCHF vOTU inh-1 – CCHFV vOTU protease inhibitors, primary screen, biochemical, Pep-AMC substrate, fluorescence; inhibition, % at 11.5 µM; 370,000 compounds, 0.55% hits; AID 651958, 2012; note: 0% = vehicle wells with enzyme and 100% = no enzyme wells
Mtb bLac sens – beta-lactam sensitization of Mtb H37Rv, H37Rv. M. tuberculosis H37Rv growth with meropenem, percent inhibition. 330,000 compounds, 0.27% hits. AID 434955, 2010. inhibition, % at 25 µM; call rule not given here;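 note: growth measured after seven days incubation then overnight dye step; 0% = bacteria only wells and 100% = bacteria with antibiotic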
Mtb FBA inh – Mtb FBA enzyme inhibitors, primary screen, biochemical, fluorescence, strain H37Rv; purified M. tuberculosis FBA, fluorescence read-out; 360,000 compounds, 2.3% hits; inhibition, % at 1 µM; AID 588726, 2011; in the data active = inhibition above about 27%;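 note: 0% = vehicle and 100% = reference inhibitor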
Target sequence (P9WQA3 whole entry, looked up): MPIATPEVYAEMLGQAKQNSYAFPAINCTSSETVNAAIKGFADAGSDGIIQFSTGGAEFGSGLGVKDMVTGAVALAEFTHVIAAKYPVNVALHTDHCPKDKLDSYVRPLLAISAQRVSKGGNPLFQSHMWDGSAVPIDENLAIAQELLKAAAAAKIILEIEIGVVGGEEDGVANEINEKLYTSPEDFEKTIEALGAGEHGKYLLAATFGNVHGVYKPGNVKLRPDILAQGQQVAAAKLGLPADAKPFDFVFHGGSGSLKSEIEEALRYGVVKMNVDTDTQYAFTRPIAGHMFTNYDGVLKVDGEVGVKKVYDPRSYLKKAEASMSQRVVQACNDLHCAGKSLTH
GDH-TPI inh – GDH-TPI coupling enzyme inhibitors, primary screen, artefact control for M. tuberculosis FBA inhibitor project, biochemical, absorbance, full deck; GDH-TPI coupled enzyme counterscreen, NADH absorbance; inhibition, % at 4.8 µM; 360,000 compounds, 1.2% hits;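 note: 0% = DMSO wells and 100% = wells lacking the enzyme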
MazEF act – activators of E. coli MazEF toxin-antitoxin RNase, primary screen, biochemical, fluorescence, uHTS. FAM/BHQ RNA-DNA oligo cleavage fluorescence, 5 h. activation, % at 20 µM. 350,000 compounds, 0.32% hits; in the data active = activation above about 50%
Target sequence (P0AE70 whole entry, looked up): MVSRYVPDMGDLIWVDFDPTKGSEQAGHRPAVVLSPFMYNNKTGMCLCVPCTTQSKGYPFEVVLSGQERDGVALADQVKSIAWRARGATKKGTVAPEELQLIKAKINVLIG
CCHF vOTU inh-2 – CCHFV vOTU protease inhibitors, confirmation, biochemical, Pep-AMC substrate, fluorescence; shares compounds with CCHF vOTU inh-1; 1,900 compounds, 17% hits; Recombinant CCHFV vOTU; AID 686976, 2013; inhibition, % at 11.5 µM
* = called active by the depositor; . = not tested or not shown. This is a sample that favours compounds with a hit; in the whole collection about 4% have one here. Cut-off read from the data, not from the text of the source, unless noted: active = inhibition above about 30%; inactive = the rest.

SMILES | CCHF vOTU inh-1 | Mtb bLac sens | Mtb FBA inh | GDH-TPI inh | MazEF act | CCHF vOTU inh-2
COc1ccccc1CNC(=O)N1CCN(c2ccccc2C)CC1 | 6 | 5 | 2 | -7 | 6 | .
O=C(Nc1sc2c(c1C(=O)O)CCCCC2)c1ccccc1F | 37* | -2 | -2 | 8 | 19 | -5
COc1cccc(-c2cc(C(F)(F)F)nc(-n3cc(C)cn3)n2)c1 | 35* | 6 | -1 | 6 | 5 | -9
COc1cc(CN2CCN(C(C)C)C(CCO)C2)ccc1OCc1ccccc1 (stereo not given) | 30* | -8 | -1 | 8 | 8 | -5
CCC(NS(=O)(=O)c1ccc2c(c1)Cc1cc(S(=O)(=O)NC(CC)C(=O)O)ccc1-2)C(=O)O (stereo not given) | -2 | -31 | 1 | -2 | 3 | .
CC(=O)c1cc(O)c2ccccc2c1O | 37* | 4 | 1 | -1 | 30 | -9
C=CCn1cc(C=C2C(=O)NC(=O)NC2=O)c2ccccc21 | -3 | 3 | -6 | 8 | -9 | .
COc1ccc(/C=N/Nc2cc(C)nc(N3CCOCC3)n2)cc1OC | 1 | 24 | 2 | 11 | 6 | .
COc1ccc(/C=C\c2nc(O)c([N+](=O)[O-])c(=O)[nH]2)cc1O | 5 | -4 | -9 | 26 | -8 | .
COc1ccc(N2C(=O)[C@@H]3[C@H](C2=O)[C@H]2c4ccccc4C=CN2[C@@H]3C(C)=O)cc1 | 92* | 1 | 1 | 9 | 7 | 92*
C=CCc1cccc(/C=N/c2ncccc2O)c1O | 59* | 4 | 0 | 8 | -11 | 16
CNc1ccc2oc(C[C@H]3O[C@@]4(CC[C@H]3C)O[C@H]([C@H](C)C(=O)c3ccc[nH]3)[C@H](C)C[C@H]4C)nc2c1C(=O)O | 54* | 97 | 6 | 12 | 3 | -36
CN1CCN(S(=O)(=O)c2cccc(C(=O)N(Cc3nnc(-c4ccc(Cl)cc4)o3)C3CC3)c2)CC1 | 34* | 5 | -1 | 6 | 6 | -13
O=C(N/N=C/c1ccc(Br)o1)/C(=C/c1ccc([N+](=O)[O-])cc1)NC(=O)c1ccccc1 | 38* | 3 | 3 | 47* | 3 | -5
O=C1C(Nc2cccc(O)c2)=C(N2CCCCC2)C(=O)c2ccccc21 | 89* | 4 | 2 | 7 | 20 | 92*
Cc1ccc(F)cc1-c1cc(C(=O)NCc2cc(C(F)(F)F)cc(C(F)(F)F)c2)[nH]n1 | 30* | . | -5 | 0 | . | 5
O=c1c2ccccc2c(C=NC2CCN(Cc3ccccc3)CC2)c(O)n1Cc1ccc2c(c1)OCO2 | 31* | 74 | . | . | . | -16
CCC(=O)NC(c1cccs1)c1cc([N+](=O)[O-])c2cccnc2c1OC (stereo not given) | 124* | . | -8 | 16 | . | -8
CCOC(=O)C1=C(CC)Nc2ccccc2N/C1=N\S(=O)(=O)c1ccc(C(=O)OCC)cc1 | 30* | -4 | 1 | 6 | 2 | 6
COc1cc(/C=N/Nc2ccc(Cl)c(C(=O)O)c2)ccc1OC(=O)c1ccco1 | 1 | -2 | 4 | 13 | -4 | .
C=CCn1c(NS(=O)(=O)c2ccccc2)c(S(=O)(=O)c2ccc(C)cc2)c2nc3ccccc3nc21 | 33* | -3 | 14 | 8 | 3 | -14
CCOC(=O)/C(=C\c1c[nH]c2ccccc12)NC(C)=O | -2 | 0 | -3 | 29 | 6 | .
O=C(COC(=O)c1ccc([N+](=O)[O-])s1)Nc1ccccc1 | 61* | 89 | 1 | 14 | -4 | 75*
COc1ccc(NC(=O)CN(C)CC(=O)N(CC(C)C)c2c(N)n(CC(C)C)c(=O)[nH]c2=O)cc1 | -4 | -6 | 2 | -6 | -7 | .
CCN1CCN(S(=O)(=O)c2ccc(Cl)c(C(=O)NC3CC3)c2)CC1 | -7 | 0 | 0 | 10 | -3 | .
SMILES | CCHF vOTU inh-1 | Mtb bLac sens | Mtb FBA inh | GDH-TPI inh | MazEF act | CCHF vOTU inh-2
CCN(CC)CCCNC(=O)CSc1nnc(-c2ccncc2)n1-c1ccc(OC)cc1 | 9 | . | . | . | . | .
CC(C)OC(=O)CSc1nnc(CNc2ccc(Cl)cc2)n1C | -16 | 4 | 4 | 4 | 4 | .
CC(=O)c1ccc(N2CCN(C(=S)Nc3ccc(Oc4ccccc4)cc3)CC2)cc1 | 12 | 60 | 2 | 20 | -19 | .
Cn1cc(/C=N/NC(=O)c2cc3cc(Br)ccc3o2)c2ccccc21 | 6 | 1 | 1 | 1 | -11 | .
CCOC(=O)C(=O)Nc1nnc(Cc2ccc(OC)c(OC)c2)s1 | -6 | -3 | -1 | -1 | 1 | .
CC(=O)C1=CN(Cc2ccccc2)CCC1=O | -6 | . | 1 | 6 | -6 | .
COc1ccc(C(=O)OCC(=O)N(Cc2ccccc2)Cc2ccccc2)c(O)c1 | 0 | . | -3 | 9 | 1 | .
C=CCn1c(COc2ccc(F)cc2)nnc1SCC(=O)c1c[nH]c2c(CC)cccc12 | 37* | 2 | 4 | 7 | -10 | 3
O=C(CN(CCc1ccccc1)S(=O)(=O)c1ccc(F)cc1)N1CCOCC1 | -1 | . | . | . | . | .
CCOc1ccc(S(=O)(=O)NCc2ccco2)c2ccccc12 | 32* | -2 | 1 | 11 | -1 | -4
CN(C)c1ccc(N/C=C/C(=O)c2ccccc2)cc1 | 60* | 19 | -5 | 13 | 154* | -4
Cc1ccc(S(=O)(=O)Nc2ccc3ccccc3c2[N+](=O)[O-])cc1 | 35* | . | 0 | 11 | -1 | 14
Clc1ccccc1N=Nc1ccccn1 | 84* | . | -57 | -10 | -111 | 10
Cc1ccccc1C(=O)N1CCC(Oc2cccnc2)CC1 | -4 | . | . | . | . | .
COc1ccc(C(=O)NNC(=S)NC(=O)/C=C/c2cccs2)cc1 | 9 | 99 | 0 | 0 | -10 | .
O=C(NCc1ccco1)c1ccccc1Nc1ccc(F)cc1 | 31* | -3 | 0 | 3 | -14 | -5
Cc1ccc(S(=O)(=O)N2[C@@H](c3ccc(Br)cc3)C(C(=O)O)=CC[C@H]2c2ccc(Cl)c(Cl)c2)cc1 | 32* | 2 | -2 | -3 | -12 | 9
O=C(Cn1ncc2c3ccccc3n(Cc3ccc(F)cc3)c2c1=O)N1CCN(c2ncccn2)CC1 | 34* | 92 | 3 | 6 | -13 | -18
CCN1CCN(C2=C(NS(=O)(=O)c3ccc(NC(C)=O)cc3)C(=O)c3ccccc3C2=O)CC1 | 58* | 3 | -1 | 9 | 3 | 22
